The record followed here is PubChem BioAssay AID463173 (ICCB-Longwood Screening Facility, Harvard Medical School, 2010).

Out of some 52,000 compounds screened, about 4,300 (8.3%) were called active. Cut-off read from the data, not from the text of the source: active = survival mostly below about 52% (no sharp cut-off); inactive = mostly above about 56%. The list comes from a sample in which actives are over-represented; it also holds similar structures and randomly drawn compounds.

The assay concerns DeltatarO mutant. Description: growth inhibition of S. aureus wild type versus tarO mutant, primary screen, teichoic acid synthesis inhibitors, RN4220, OD600 (AID 463173). The note with it: OD600, 18 h, active compounds read low, screened at 18.75 µg/mL (by protocol).
In the case of `O=C1CC(c2c(Cl)cccc2Cl)c2c(ccc3ccccc23)N1` (stereo unspecified), the survival was 73% (inactive). For `Cc1ccc(C)c(NC(=O)c2ccc(=O)n(Cc3ccc(F)cc3)c2)c1`, the survival was 94% (inactive). As to `Cc1ccc(NS(=O)(=O)c2ccc3c(c2)[C@H]2C=CC[C@H]2[C@@H](c2ccc(F)cc2)N3)cc1C`, the survival is 58% (inactive). On to `CCOc1ccc(-c2cc(C(=O)NCCc3ccc(Cl)cc3)c3ccccc3n2)cc1`, for which the survival was 81% (inactive). Under `Cc1oc(-c2ccc(C(=O)N(C)Cc3ccccc3)cc2)nc1CN1CCc2ccccc21` stands 119% (inactive).

As for `CCOc1ccc2oc(=O)cc(CN3CCN(c4ccc(Cl)cc4)CC3)c2c1`, the survival is 97% (inactive). Regarding `Cc1ccc(NC(=O)CN2C(=O)CCn3nc(-c4cccn4C)cc32)c(Cl)c1`, the survival is 115% (inactive). Take `COc1ccc(CCNC(=O)Cn2c(=O)nc(-c3ccccc3)c3cc(Cl)ccc32)cc1OC`: the survival was 94% (inactive). The value for `O=C(Cn1c(=O)n(-c2cccc(Cl)c2)c(=O)c2sc3ccccc3c21)NC1CCCCC1` was 127% (inactive).

For the compound `Cc1nc(CC(=O)Nc2ccc(N(C)C)cc2)cs1`, the survival was 45% (active).

For `O=C(NCc1ccco1)C1CCN(C(=O)N2CCOc3ccccc32)CC1`, the survival is 80% (inactive). With `C=CCSc1nsc(N)n1`, the survival is 75% (inactive).

For `COc1cccc(-n2c(-c3ccc(C)cc3)cc3c2CC(C)(C)CC3=O)c1`, the survival is 18% (active).

For `COc1ccccc1NC(=O)c1nc(SCc2ccc(F)cc2)ncc1Cl`, the survival is 77% (inactive). In the case of `Cn1c(=O)n(C)c2cc(NS(=O)(=O)c3ccc(F)cc3)c(NCc3ccccc3)cc21`, the survival was 68% (inactive).

As for `O=C(NCc1ccc(Cl)cc1)c1cc2c(s1)-c1ccccc1SC2`, the survival was 58% (inactive). `Oc1ccc(NCc2ccccc2OCc2ccccc2)cc1`: the survival is 61% (inactive). On to `CCC(=O)Nc1ccccc1-c1nc2ccccc2n(C(C)C(=O)Nc2ccc(OC)cc2)c1=O` (stereo unspecified), for which the survival was 55% (inactive).

In the case of `COc1ccc(CNC(=O)c2ccc(-c3nc(CSc4ccc(C)cc4)c(C)o3)cc2)c(OC)c1`, the survival was 6% (active). `CN(C)c1ccc(C(CNC(=O)Cc2ccc(Cl)cc2)N2CCOCC2)cc1` (stereo unspecified): the survival is 63% (inactive). Regarding `O=C(NCc1cccc(Cl)c1)c1cc2c(s1)-c1ccccc1SC2`, the survival was 64% (inactive). For the compound `Fc1ccc(C(NCCc2ccc(Cl)cc2)c2nnc(-c3ccccc3)o2)c(Cl)c1` (stereo unspecified), the survival was -2% (active). As to `CCS(=O)(=O)c1nc(S(=O)(=O)c2ccc(C)cc2)c(NCc2ccccc2Cl)s1`, the survival is 81% (inactive). On to `CC(C)=NNC(=O)CNc1ccccc1Cl`, for which the survival was 79% (inactive). The value for `Cc1cccn2c(=O)c3cc(C#N)c(=O)n(-c4nnc(SCc5ccc(Cl)cc5)s4)c3nc12` was 81% (inactive); that for `O=C(Cn1c(-c2cccs2)cc2cc(F)ccc21)NCCc1ccc(Cl)cc1` was 91% (inactive).

With `CCN(CC)CCNC(=O)c1sc2nc3n(c(=O)c2c1C)CCCCC3`, the survival is 53% (inactive). On to `Cc1csc2nc(-c3ccc(NS(=O)(=O)c4cc(F)ccc4F)cc3)cn12`, for which the survival is 87% (inactive).

`Cc1c(Cl)cccc1NC(=O)Cn1cnc2nc3c(cc2c1=O)CCCC3`: the survival was 126% (inactive).

With `Cc1cccc2c1-c1sc(C(=O)NCc3ccccc3Cl)cc1CO2`, the survival is 55% (inactive). Under `COc1ccc2[nH]c(=O)c(CN(C(=O)Nc3ccccc3)C3CCCC3)cc2c1` stands 78% (inactive); under `Cc1ccc(NC(=O)N2CCN(C(=O)c3nsc4ccccc34)CC2)cc1C`, -5% (active); under `CCC(=O)Nc1ccc(-c2nnc3c4ccccc4c(C)nn23)cc1`, 90% (inactive). With `CN(C(=O)CSc1nc2ccccc2n1CC(=O)NCc1ccc(F)cc1)c1ccc(F)cc1`, the survival is 128% (inactive). In the case of `CN(C)c1ccc(/C=C/c2noc(-c3ccccc3O)n2)cc1`, the survival was 86% (inactive). In the case of `Cc1nc(NC2CCN(Cc3nnnn3Cc3ccc4c(c3)OCO4)CC2)[nH]c(=O)c1C`, the survival is 94% (inactive).

With `COc1cccc(OCc2nc3ccccc3n2CCOc2ccccc2C)c1`, the survival is 38% (active). In the case of `CN(C)S(=O)(=O)c1ccc(NC(=O)CNCc2ccco2)cc1`, the survival was 97% (inactive).

As to `CCOc1ccccc1CNC(=O)CSc1nnc(C)c2c(C)n(-c3ccccc3)nc12`, the survival is 83% (inactive).

Regarding `O=C(NCc1ccccc1Cl)c1ccc2c(c1)N(Cc1ccccc1)C(=O)c1ccccc1S2`, the survival was 144% (inactive). As to `Cc1cc(O)c(C(c2ccccc2)N2CCN(c3ccc(F)cc3)CC2)c(=O)n1Cc1ccco1` (stereo unspecified), the survival is 67% (inactive). As for `Cc1ccc(CN2CCSc3ccc(C(=O)N4CCN(c5cc(C)ccc5C)CC4)cc32)cc1`, the survival was 25% (active).

For `CCC(Cn1nnc2ccccc2c1=O)NC(=O)Nc1cc(C)cc(C)c1` (stereo unspecified), the survival was 41% (active). As for `O=C(Nc1ccc(F)cc1)C1CCN(c2nc3ccccc3n3cccc23)CC1`, the survival was 75% (inactive). Turning to `CCN(CC)c1nc(-c2ccccc2Cl)c2cc(Br)ccc2n1`, the survival was 55% (inactive). Regarding `CC(C)c1ccc(OCC(=O)Nc2cc(-c3nc4ncccc4o3)ccc2Cl)cc1`, the survival was 150% (inactive).

With `Cc1nnc(SCC(=O)O)o1`, the survival was 75% (inactive). Turning to `CCCCC(=O)Nc1nnc(S(=O)(=O)N(CC)c2cc(C)cc(C)c2)s1`, the survival was 66% (inactive).

In the case of `COc1ccc(NC(=O)c2cc(S(=O)(=O)N3CCOCC3)ccc2OC)cc1`, the survival was 89% (inactive). For the compound `COc1cc(C2N=C(N)Nc3nc4ccccc4n32)ccc1OCCC(C)C` (stereo unspecified), the survival was 68% (inactive). The value for `CCOC(=O)c1c(NC(=O)CS(=O)(=O)c2ccc(Cl)cc2)sc2c1CCCC2` was 77% (inactive).

Regarding `COc1ccc(CCNC(=O)c2ccc3c(c2)N(Cc2ccc(F)cc2)C(=O)c2ccccc2S3(=O)=O)cc1OC`, the survival was 104% (inactive). As for `Cc1cccc(NC(=O)c2ccc(-n3cnc4cccnc43)cc2)c1C`, the survival was 82% (inactive).

Take `O=S(=O)(c1ccccc1)c1cccc(S(=O)(=O)N2CCCC2)c1`: the survival was 86% (inactive). Turning to `Cn1ncc(C(=O)N2CCN(c3ccccc3)CC2)c1C1CCN(C(=O)OC(C)(C)C)CC1`, the survival was 78% (inactive). As for `CCOC(=O)c1cc2c(=O)n3ccccc3nc2n(Cc2ccco2)c1=NC(=O)c1ccccc1Br`, the survival is 71% (inactive).

For the compound `O=C(Cn1c(=O)n(-c2ccccc2Cl)c(=O)c2sc3ccccc3c21)N1CCCC1`, the survival is 80% (inactive). For the compound `CC(C)CCNC(=O)CSc1nc2ccccc2nc1Cc1ccccc1`, the survival was 82% (inactive).

In the case of `Cc1ccc(NC(=O)c2cnn(-c3ccc(C)c(C)c3)c2C2CCN(C(=O)OC(C)(C)C)CC2)c(C)c1`, the survival is 109% (inactive).

Turning to `COC(=O)C1=CN(C2CC2)C=C(C(=O)OC)C1c1ccsc1`, the survival was 60% (active). `CCN(C(=O)c1cc2cc3ccc(OC)cc3nc2o1)c1cccc(C)c1`: the survival was 6% (active). Take `COc1ccc(-c2onc(C)c2C)cc1S(=O)(=O)N1CCC(C)CC1`: the survival is 70% (inactive).

For the compound `COc1ccc(Cn2nnc3c(=O)[nH]c(C4CCCN(C(=O)c5ccccc5Cl)C4)nc32)cc1OC` (stereo unspecified), the survival is 80% (inactive).

Turning to `CCOC(=O)c1c(NC(=O)/C=C/c2ccc(C)cc2)sc2c1CCCC2`, the survival is 22% (active). Consider `CC(=O)N1CCc2c(sc3nc(SCC(N)=O)n(-c4ccc(F)c(Cl)c4)c(=O)c23)C1`, for which the survival is 75% (inactive). Under `Cc1ccc(OCCCCn2cnc3ccccc32)cc1` stands 11% (active). On to `Cc1ccc(-c2cn3c(n2)sc2cc(C(=O)N4CCCCC4)ccc23)cc1`, for which the survival is 79% (inactive).

Consider `COCc1nc2ccccc2n1Cc1cccc(C)c1`, for which the survival is 79% (inactive).

Consider `Cc1ccc(OCCCCn2c(CCNC(=O)C(C)(C)C)nc3ccccc32)cc1`, for which the survival was 42% (active). As to `O=C(Cc1cccs1)NC1CC(=O)N(c2ccc(Cl)cc2)C1` (stereo unspecified), the survival was 67% (inactive). Consider `CCc1ccc(CNC(=O)c2cc3c(=O)n(CC)c4ccccc4c3s2)cc1`, for which the survival is 51% (inactive). Regarding `Cc1ccc(C(=O)Nc2cccc(-c3nc4ccccc4o3)c2)c(Cl)c1`, the survival was 53% (inactive). As to `Cc1coc2c(C)c3oc(=O)c(CCC(=O)NCCc4ccccc4F)c(C)c3cc12`, the survival was 57% (inactive). Under `CCCn1c(COc2cccc(C)c2)nc2ccccc21` stands 12% (active); under `O=C(c1ccc2c(c1)N(Cc1ccccc1)C(=O)c1ccccc1S2(=O)=O)N1CCc2ccccc21`, 81% (inactive); under `CCC(=O)N1c2ccc(S(=O)(=O)CCC(=O)NCc3ccccc3OC)cc2CC1C` (stereo unspecified), 90% (inactive). As to `Cc1ccc(Cn2c(CCNC(=O)C(C)C)nc3ccccc32)cc1`, the survival is 78% (inactive). Regarding `O=C1c2ccccc2-c2nc3ncnn3c(-c3ccc4c(c3)OCO4)c21`, the survival is 49% (active). Under `CC(C)CCN(Cc1ccco1)C(=O)c1cc2c(s1)-c1ccccc1OC2` stands -4% (active); under `Cc1cc(C)cc(-n2ccnc2SCC(=O)Nc2nc3ccc(C)cc3s2)c1`, 52% (active); under `Cc1cc(C)c(C#N)c(S(C)(=O)=O)n1`, 106% (inactive).

In the case of `CC(C)(C)C1CCc2nc(NC(=O)c3cccc(Cl)c3)sc2C1` (stereo unspecified), the survival was 3% (active).

`COc1ccccc1CNc1ccc(-c2nc(-c3ccccn3)no2)cc1[N+](=O)[O-]`: the survival was 43% (active). Consider `COc1cc(CNc2ccc3[nH]c(=O)[nH]c3c2)cc(Cl)c1OCc1ccc(F)cc1`, for which the survival is 76% (inactive). Under `Cc1ccc(NC(=O)C(=O)NCCc2csc3nc(-c4ccccc4C)nn23)cc1Cl` stands 86% (inactive). On to `CN(c1ncnc2c1c(-c1ccccc1)cn2-c1cccc(Cl)c1)C1CCCCC1`, for which the survival is 83% (inactive). Under `Cc1ccc(C(=O)Nc2c(-c3ccccc3)nc3ccccn23)cc1C` stands 34% (active); under `CCOC(=O)c1ccc(Nc2cc(-c3ccccc3)nc(C)n2)cc1`, 50% (inactive). Take `CC(C)NC(=O)c1nc2ccccc2s1`: the survival was 88% (inactive). As for `COc1ccc2c(C)c(CCC(=O)NCCc3ccccc3OC)c(=O)oc2c1`, the survival is 77% (inactive). The value for `CCC(Sc1nc2ccccc2c2nc(CCn3c(C)nc4ccccc43)nn12)C(=O)Nc1ccc(F)cc1` (stereo unspecified) was 67% (inactive); that for `CCOC(=O)c1oc2c(c1C)-c1nn(Cc3ccccc3Cl)cc1CC2` was 38% (active).

`COc1cc(NC(=O)CC2C(=O)N(c3cccc(C)c3)C(=O)N2Cc2ccc(F)cc2)cc(OC)c1` (stereo unspecified): the survival was 94% (inactive). As for `COc1cc2c(cc1NC(=O)COc1ccc(Cl)cc1Br)oc1ccccc12`, the survival is 51% (inactive). With `CCc1ccc(CNC(=O)CN2C(=O)C3CCCCN3c3ccc(C(=O)N4CCCC4)cc32)cc1` (stereo unspecified), the survival was 75% (inactive).

Regarding `Cc1c(CCNS(=O)(=O)c2ccccc2)sc2nc(-c3ccc(Cl)cc3)nn12`, the survival is 6% (active).
